In PubChem BioAssay AID651813 (National Center for Advancing Translational Sciences (NCATS), 2012):
The whole screen tested about 2,100 compounds, of which about 1,100 (52%) were called active. Not shown: some 27% with an inconclusive outcome. Calls come from the whole dose curve; as a rule, active = well fitted inhibition curve with a large enough effect; inconclusive = small, poorly fitted or top-dose-only effect; inactive = no such curve, though single readings can be large or run the other way. The set was probably picked from earlier hits. This is one part of the list.

What follows are compounds tested against DNA dC->dU-editing enzyme APOBEC-3G (Homo sapiens) (UniProt Q9HC16) (assay: qHTS for inhibitors of Vif-A3G interactions: Cherry picks counterscreen). Details: HeLa A3G-eYFP + Vif (tagged APOBEC3G with the HIV-1 protein that degrades it), eYFP fluorescence, 24 h.
Procedure, shortened: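 HeLa cells stably expressing A3G-eYFP and Vif were treated for 24 h at 37 deg C with compounds at several concentrations; yellow fluorescence (Ex 488 nm, Em 500-530 nm) read by Acumen Explorer, MG132 as positive control.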
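Note: hits raise yellow fluorescence by blocking Vif-driven A3G-eYFP degradation; nearly all actives have a fitted effect of over 70% in size.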
Potency is the fitted concentration of half-maximal effect.
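Throughout, for max response: max response given as percent of control signal.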

DNA dC->dU-editing enzyme APOBEC-3G (Homo sapiens), sequence (Q9HC16 whole entry, looked up): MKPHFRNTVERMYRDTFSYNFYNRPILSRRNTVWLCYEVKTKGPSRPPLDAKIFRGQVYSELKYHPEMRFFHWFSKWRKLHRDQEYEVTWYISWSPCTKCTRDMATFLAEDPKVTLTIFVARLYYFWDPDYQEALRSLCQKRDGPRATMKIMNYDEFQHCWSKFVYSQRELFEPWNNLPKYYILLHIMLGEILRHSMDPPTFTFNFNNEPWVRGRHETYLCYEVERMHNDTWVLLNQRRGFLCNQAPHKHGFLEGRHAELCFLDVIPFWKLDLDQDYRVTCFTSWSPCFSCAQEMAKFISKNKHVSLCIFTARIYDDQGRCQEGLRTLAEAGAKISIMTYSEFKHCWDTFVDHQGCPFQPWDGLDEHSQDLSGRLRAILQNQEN

SMILES | max response | Potency
COc1cc2c(c(OC)c1OC)-c1ccc(N(C)CC(OC)OC)c(=O)cc1[C@@H](NC(C)=O)CC2 |  | 0.559 µM (active)
CC[n+]1c(C=C2C=C(C)OC(C)=C2)sc2ccccc21 |  | 4.11 µM (active)
Cc1c(=O)n(OCc2ccc(Cl)cc2)c2ccccc2[n+]1[O-] | -2.47% (inactive) | 
Cc1ccc(S(=O)(=O)Nc2nc3ccccc3nc2Nc2cccc(S(=O)(=O)N3CCCC3)c2)cc1 |  | 23.1 µM (active)
CCN(CC)c1ccc2cc(-c3nc(-c4ccc(Cl)cc4Cl)cs3)c(=O)oc2c1 | 34.3% (inactive) | 
COc1cccc(C2=CC(c3ccccc3)n3nnnc3N2)c1 (centres undefined) |  | 8.86 µM (active)
O=c1[nH]c(NCc2ccco2)nnc1Cc1ccccc1Cl |  | 15.8 µM (active)
CCCCCCCNc1ccc(/C=C/c2ccnc3ccccc23)cc1 |  | 11.6 µM (active)
COc1ccc(NC(=O)c2sc3nc4c(cc3c2N)CN(Cc2ccccc2)CC4)c(OC)c1 |  | 18.4 µM (active)
N#C/C(=C/c1ccc(N2CCCCCC2)o1)c1cccc(F)c1 |  | 4.61 µM (active)
COc1ccccc1NS(=O)(=O)c1cc([N+](=O)[O-])ccc1N/N=C/c1sc(N2CCOCC2)nc1-c1ccccc1 |  | 0.58 µM (active)
Cc1ccc2nc(/C(C#N)=C/c3ccc(-c4cccc(Cl)c4)o3)[nH]c2c1 |  | 8.2 µM (active)
COC(=O)C1=COC(C)C2CN3CCc4c([nH]c5cc(OC)c(OC)cc45)C3CC12 (centres undefined) | -25.2% (inactive) | 
CCC(=O)NC(=S)Nc1cccc(Cl)c1N1CCCC1 | -18% (inactive) | 
N#C/C(=C/c1ccc(N2CCOCC2)o1)C(=O)NC1CCCCC1 |  | 16.4 µM (active)
Cc1ccc2[nH]c(C(=O)NN=C3CCCCC3)c(-c3ccccc3)c2c1 | 4.2% (inactive) | 
CS(=O)(=O)N(CC(=O)N1CCN(Cc2ccccc2)CC1)c1ccccc1F | -9.78% (inactive) | 
CCSc1ncc(Cl)c(C(=O)N2CCN(c3ccccc3OC)CC2)n1 |  | 4.61 µM (active)
COc1ccc(S(=O)(=O)N2c3ccccc3OCC2CC(=O)O)cc1 (centres undefined) |  | 12.5 µM (active)
COc1ccc2c(c1)N(C)/C(=C/c1cccc[n+]1C)S2 |  | 17.7 µM (active)
C/C(CC(=O)NCc1ccc(Cl)cc1)=N\NC(=O)COc1ccc(C)cc1Br |  | 14 µM (active)
CC(C)n1cc(/C=C2\NC(=O)N(c3cccc(Cl)c3)C2=O)c2ccccc21 |  | 14 µM (active)
COc1ccc(C2=NOC(C(=O)NCc3ccc(F)cc3)C2)cc1OC (centres undefined) |  | 1.12 µM (active)
CCOC(=O)C1CCCN(C(=O)c2ccc3nc(-c4cccc(OC)c4)oc3c2)C1 (centres undefined) |  | 7.04 µM (active)

SMILES | max response | Potency
CCOc1cc(C)nc(NCc2ccccc2)n1 | -21.7% (inactive) | 
N#CC1=C(N)Oc2cc(N)ccc2C1c1cccc(F)c1 (centres undefined) |  | 4.98 µM (active)
CCNC(=S)N/N=C(\C)c1ccc(N2CCOCC2)cc1 | -8.21% (inactive) | 
COc1ccccc1N1CCN(C(=O)c2cc(=O)c3cc(C)cc(C)c3o2)CC1 |  | 0.158 µM (active)
O=C1NC(=Nc2ccccc2Cl)S/C1=C\c1cc([N+](=O)[O-])ccc1O | -33% (inactive) | 
CC(=O)N1CCc2c(sc(NC(=O)CSc3ccccc3)c2-c2nc3ccccc3s2)C1 |  | 29.1 µM (active)
CSc1ccccc1NC(=O)COC(=O)/C=C/c1ccco1 | -23.9% (inactive) | 
CC(NC(=S)Nc1cccc(C(F)(F)F)c1)C(C)(C)C (centres undefined) | 21.6% (inactive) | 
Cc1ccc(N2C(=O)[C@@H]3[C@H](C2=O)[C@H]2C=C(C(=O)c4ccccc4)C=CN2[C@@H]3C(=O)c2ccc(Cl)cc2)cc1 | -6.73% (inactive) | 
CN(C)c1ccc(C2C=C(c3ccc(Cl)cc3OC(F)F)Nc3ncnn32)cc1 (centres undefined) |  | 15.8 µM (active)
Cc1ccc(/C=C2/CNC/C(=C/c3ccc(C)cc3)C2=O)cc1 |  | 5.59 µM (active)
COc1ccc2c(c1)c(C(=O)N/N=C/c1ccc(Cl)cc1)c(C)n2C |  | 12.5 µM (active)
Cc1cc2nc3c(=O)n(C4CCCCC4)c(=O)[nH]c3nc2cc1N |  | 7.31 µM (active)
C/C(=N\Nc1nc(C)cc(-c2ccccc2)n1)c1ccc(F)cc1 | -5.07% (inactive) | 
CCN(CC)c1ccc2cc(-c3nc(-c4ccccc4)no3)c(=O)oc2c1 |  | 2.06 µM (active)
Cc1cc(-n2c(SCC(=O)Nc3ccc(Br)cc3)nc3n[nH]c(C)c3c2=N)ccc1Cl | -13.3% (inactive) | 
CC(=O)Nc1ccc(-c2ccnc3c2CC(C(=O)NCc2cccc(Cl)c2)O3)cc1 (centres undefined) |  | 3.14 µM (active)
Cc1ccc(/C=N/NC(=O)c2cc(C)oc2C)cc1 |  | 9.94 µM (active)
COc1ccc(C(=O)Nc2cc(C(C)=O)c(/C=C/N(C)C)oc2=O)cc1 |  | 9.94 µM (active)
COc1ccc2ccccc2c1C1NC(=O)c2ccccc2N1 (centres undefined) |  | 4.98 µM (active)
CN1/C(=C/C=C(/C#N)C(N)=O)C(C)(C)c2ccccc21 |  | 9.94 µM (active)
CCCCCCNc1ccc(/C=C/c2ccnc3ccccc23)cc1 |  | 18.4 µM (active)
COc1ccccc1-c1cc(NC=O)c2ncc(-c3ccc(S(C)(=O)=O)cc3)n2c1 |  | 17.7 µM (active)
COc1ccc(C(=O)/C=C2/c3ccccc3CC(C)(C)N2C)cc1 |  | 12.5 µM (active)

SMILES | max response | Potency
CCCCN1C(=O)/C(=C/C=C2\Oc3ccccc3N2CC)SC1=S | 51.7% (inactive) | 
COc1cccc(C(=O)Nc2ncc3c(n2)CC(c2ccc(OC)cc2OC)CC3=O)c1 (centres undefined) |  | 17.7 µM (active)
O=C(Nc1cc(Cl)cc2c1-c1ccc(Cl)cc1C2O)C(Cl)Cl (centres undefined) | -14.6% (inactive) | 
FC(F)(Cl)c1nnc2ccc(Cl)nn12 |  | 6.27 µM (active)
CCn1nc(-c2ccccc2)c2nc3ccccc3nc21 |  | 23.1 µM (active)
CC1C/C(=C/c2cccs2)C(=O)/C(=C/c2cccs2)C1 (centres undefined) | 14.5% (inactive) | 
C(=Cc1c[nH]c2ccccc12)c1nccc2ccccc12 |  | 20.6 µM (active)
COc1cc(/C=C2\SC(=Nc3ccccc3)NC2=O)cc(Cl)c1O |  | 3.66 µM (active)
CC(=O)Nc1ccc(-c2ccnc3c2CC(C)(C(=O)NCc2ccco2)O3)cc1 (centres undefined) |  | 7.04 µM (active)
CCOc1cc(/C=C(\C#N)c2nc(-c3cccs3)c(NC(C)=O)s2)ccc1O | 51.1% (inactive) | 
COc1ccc2c(C)cc(SCC(=O)N(C)C3CCS(=O)(=O)C3)nc2c1 (centres undefined) |  | 20.6 µM (active)
COc1cc(/C=C2/CCC/C(=C\c3cc(O)c(OC)c(Cl)c3)C2=O)cc(Cl)c1O |  | 14.6 µM (active)
CCSc1nc2ccccc2n1C(=O)/C=C/c1ccc(OC)c(OC)c1 |  | 4.98 µM (active)
Fc1cccc(F)c1/C=N/NC(=S)Nc1cccnc1 | -2.63% (inactive) | 
O=[N+]([O-])c1ccccc1C1Nc2cccc3cccc(c23)N1 | 7.07% (inactive) | 
O=C(COc1ccccc1)NC(=S)Nc1cccc2c(O)cccc12 | -0.841% (inactive) | 
CCOc1ccc(N(C)c2ccc(/C=C3/SC(=S)NC3=O)cc2)cc1 |  | 15.8 µM (active)
COc1cc2c(cc1OC)CN(C(=O)c1ccc3nc[nH]c3c1)CC2 |  | 14 µM (active)
CCS(=O)(=O)N1CCc2cc(C(=O)N3CCN(c4cccc(C(F)(F)F)c4)CC3)ccc21 | -3.11% (inactive) | 
Cc1sc2nc(SCC(=O)N3CCOCC3)[nH]c(=O)c2c1-c1ccccc1 | -5.17% (inactive) | 
CN(C)c1ccc(C=C2SC(=S)N(Cc3ccco3)C2=O)cc1 |  | 3.53 µM (active)
N#C/C(=C/c1ccc(N2CCCCC2)o1)c1cccc(F)c1 |  | 5.17 µM (active)
Cc1ccc(S(=O)(=O)c2cc3ccccc3oc2=Nc2ccc3c(c2)OCO3)cc1 | 12.1% (inactive) | 
O=C(/C=C/c1ccncc1)c1cc(Cl)ccc1O | -22.8% (inactive) | 

SMILES | max response | Potency
CCOc1ccccc1Oc1nc(C)nc2c1oc1ccccc12 |  | 2.91 µM (active)
Cn1c(=O)[nH]c(=O)c2c1nc(Br)n2Cc1cccc(Br)c1 |  | 7.04 µM (active)
Nc1c(C(=O)Nc2nccs2)sc2nc(-c3cccs3)cc(C(F)(F)F)c12 |  | 7.9 µM (active)
O=C(NCc1ccccc1)C1Cc2c(-c3cccc(F)c3)ccnc2O1 (centres undefined) |  | 1.4 µM (active)
CN(C)/C=N/C1=C(C#N)C(c2cccs2)c2ccc3ccccc3c2O1 (centres undefined) |  | 2.8 µM (active)
Cc1ccnc(NC(=S)NC(=O)/C=C/c2ccco2)c1 |  | 6.27 µM (active)
O=C1CCCN1c1ccc(S(=O)(=O)Nc2ccc3c(c2)OCCO3)cc1 |  | 5.59 µM (active)
O=C1COc2ccc(C(=O)CSc3nc4ccccc4c(=O)n3-c3ccc(Cl)c(Cl)c3)cc2N1 |  | 18.4 µM (active)
CCOC(=O)c1ccc(NC(=S)Nc2cccc(C)n2)cc1 | -9.19% (inactive) | 
O=C(N/N=C/c1c(O)n(-c2ccc(Cl)cn2)c(=O)c2ccccc12)c1ccncc1 | -19.7% (inactive) | 
COC(=O)COc1cccc2c(=O)n(CC(=O)NCc3ccccc3)ccc12 |  | 6.27 µM (active)
CCN(CC)c1ccc(/C=C2\SC(N)=NC2=O)cc1 |  | 7.9 µM (active)
C/C(=N\NC(=S)NCc1ccccc1)c1cccs1 | -28.6% (inactive) | 
COc1cc2nc(/C=C/c3ccc(N(C)C)cc3)sc2cc1SC |  | 5.17 µM (active)
COc1ccccc1NC(=O)Cc1ccc(-c2ccccc2)cc1 | -14.2% (inactive) | 
NNC(=O)c1cc2sccc2s1 | 2.94% (inactive) | 
O=C(O)c1cc(-c2ccc(/C=C3/SC(=S)N(Cc4ccccc4)C3=O)o2)ccc1Cl |  | 18.4 µM (active)
CCOc1cc(N(CC)CC)ccc1/C=C(/C#N)c1nc2ccccc2[nH]1 | 57.6% (inactive) | 
CC(C)COc1ccc(C(=O)N/C(=C/c2cccc([N+](=O)[O-])c2)C(=O)O)cc1 | 13.2% (inactive) | 
Cc1ccc2c(c1)sc(-c1ccc(N(C)C)cc1)[n+]2C |  | 2.91 µM (active)
N#CC1=C(S)N(c2ccc(F)cc2)C2(CCCCC2)NC1=O | 4.28% (inactive) | 
O=C(N/N=C/c1ccc(Cl)cc1)c1cc2c(s1)-c1ccccc1CC2 |  | 7.04 µM (active)
